MITF inhib: inhibitors of MITF, primary screen, MITF inhibitor project, cell-based, luminescence | TRPM1 promoter luciferase, 24 h | inhibition, % (no concentration beside the values) | hit rate 0.28% among 37,000 | AID 2240, 2010; in the data active = inhibition above about 85%; inconclusive = no clear call, values can overlap the other calls; inactive = below about 68%;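 also: human melanocyte line stably carrying TRPM1 promoter luciferase reporter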
Hedgehog inh: Hedgehog pathway signaling inhibitors, primary screen, luminescence, Shh-LIGHT2 cells, Gli-luciferase. hit rate 2.1% among 22,000. Shh-LIGHT2 Gli-luciferase reporter, 30 h. inhibition, % (concentration not given with the values);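 active = mean inhibition across valid replicates above about 65%, limit read from the data; inconclusive = mean under the limit, yet half or more replicates past it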;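 also: pathway switched on by Shh-conditioned medium diluted 1 in 25 in low serum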
NOMO-1 viab: NOMO-1 AML cell viability reduction, primary screen, STK33 inhibitor project, CellTiter-Glo luminescence; AID 2330, 2010; inhibition, % (test concentration not listed); NOMO-1 AML viability, 72 h; hit rate 7.5% among 37,000; in the data active = inhibition above about 80%; inconclusive = no clear call, values can overlap the other calls
Active calls of the source: *; ? = inconclusive; · = not tested or not shown. Most compounds without a hit are left out; they make up all but 7.8% or so of the library.

SMILES | MITF inhib | Hedgehog inh | NOMO-1 viab
S=C1C=C(N2CCCCC2)CC(c2ccc(Cl)cc2)S1 (configuration not stated) | 21 | · | 41
C=C[C@H]1C(=C)CCC2[C@H]1CC[C@@]1(O)[C@@](C)(C(=O)O)[C@H](O)CC[C@]21C (some centres not stated) | -28 | -27 | 14
Oc1ccc(-c2nc(-c3ccc(F)cc3)c(-c3ccncc3)[nH]2)cc1 | -28 | 74* | 50
C[C@@H]1CN([C@H](C)CO)C(=O)c2cccc(NC(=O)Nc3cccc4ccccc34)c2O[C@H]1CN(C)S(C)(=O)=O | 9 | 9 | 9
Cc1ccc(Nc2nc(N)nc(COc3cccc4cccnc34)n2)cc1 | -33 | · | 111*
CC1CCN(S(=O)(=O)c2cccc(C(=O)NC(C)(C)CO)c2)CC1 | 8 | · | 6
C[C@H]1CN([C@@H](C)CO)C(=O)Cc2cc(NC(=O)C3CC3)ccc2O[C@@H]1CN(C)S(C)(=O)=O | -19 | -6 | -5
COc1ccc(NC(=O)C2CC(=O)n3c(nc4ccccc43)N2)cc1 (configuration not stated) | 12 | · | 4
C[C@H]1CN([C@@H](C)CO)C(=O)Cc2cc(NC(=O)CCCCCC(=O)Nc3ccccc3N)ccc2O[C@@H]1CN(C)Cc1ccc2c(c1)OCO2 | -1 | · | 34
C[C@@H]1CCCCO[C@H](CN(C)Cc2ccc(C(F)(F)F)cc2)[C@@H](C)CN([C@H](C)CO)C(=O)c2cc(NC(=O)Nc3ccc(F)cc3)ccc2O1 | 21 | · | 100*
CC(=O)c1cccc(NS(=O)(=O)c2cccc(S(=O)(=O)c3ccccc3)c2)c1 | 37 | · | -7
C[C@H](CO)N1C[C@H](C)[C@H](CN(C)S(=O)(=O)c2cccs2)Oc2c(NC(=O)c3ccc(-c4nccs4)cc3)cccc2C1=O | 45 | 92* | 58
C[C@H](CO)N1C[C@H](C)[C@@H](CN(C)Cc2ccc(-c3ccccc3)cc2)Oc2c(NC(=O)Nc3ccc(F)cc3)cccc2C1=O | 3 | -2 | 36
O=C1CCC(c2ccccc2)C(=O)C1C(=O)c1ccc(Cl)cc1Cl (configuration not stated) | 34 | -2 | 29
COc1c(O[C@@H]2O[C@H](CO)[C@@H](O)[C@H](O)[C@H]2O)cc2c(c1OC)-c1ccc(SC)c(=O)cc1C(NC(C)=O)CC2 (some centres not stated) | 2 | -68 | -7
COc1ccc(NC(=O)Nc2cccc3c2O[C@@H](CN(C)Cc2ccc(Oc4ccccc4)cc2)[C@H](C)CN([C@@H](C)CO)C3=O)cc1 | 40 | 0 | 91*
C[C@@H]1CN([C@H](C)CO)C(=O)Cc2cc(NC(=O)Cc3ccccc3)ccc2O[C@H]1CN(C)Cc1ccc2c(c1)OCO2 | 6 | -9 | 7
COc1cc(NC(=O)COc2cc(Cl)c(Cl)cc2Cl)ccc1NC(=O)c1cc2ccccc2o1 | 13 | · | ?
COc1cc(-c2nnn(CC(=O)O)n2)cc(OC)c1OC | -13 | · | -12
CC(CNc1ccccc1)C(=Nc1ccccc1)Nc1ccccc1 (configuration not stated) | -8 | -21 | 119*
C[C@H](CO)N1C[C@H](C)[C@H](CN(C)S(=O)(=O)c2ccc(Cl)cc2)Oc2c(NC(=O)CCCCCC(=O)Nc3ccccc3N)cccc2C1=O | 14 | · | 119*
Cc1ccc(C)c(NC(=O)CN(c2ccc(Br)cc2)S(C)(=O)=O)c1 | 7 | · | -23
Cc1cc(C(=O)Nc2ccc(OCC(=O)O)cc2)ccc1[N+](=O)[O-] | 13 | · | -15
C[C@H]1CN([C@@H](C)CO)C(=O)Cc2cc(NC(=O)Cn3cnnn3)ccc2O[C@@H]1CN(C)S(=O)(=O)c1cn(C)cn1 | 6 | -18 | -1
C[C@H]1CN([C@@H](C)CO)C(=O)c2cccc(NC(=O)Nc3ccc(C(F)(F)F)cc3)c2O[C@@H]1CN(C)C(=O)Nc1ccc(C(F)(F)F)cc1 | 0 | -1 | 88*
SMILES | MITF inhib | Hedgehog inh | NOMO-1 viab
CS(=O)(=O)N(CC(=O)Nc1cccc(C(F)(F)F)c1)c1cc(Cl)c(Cl)cc1Cl | 19 | · | 140*
CC#CCc1cc2ccccc2c(=O)o1 | -6 | 0 | 21
Cc1ccc(-n2c(SCC(=O)Nc3ccc(C(N)=O)cc3)nnc2-c2ccc(Cl)cc2)cc1 | 4 | · | -15
C[C@@H]1CCCCO[C@H](CN(C)Cc2ccc(C(=O)Nc3ccccc3N)cc2)[C@@H](C)CN([C@H](C)CO)C(=O)c2cc(NS(=O)(=O)c3cccs3)ccc2O1 | 16 | · | 127*
C[C@@H]1CN([C@@H](C)CO)C(=O)c2cccc(NC(=O)c3cnccn3)c2O[C@@H]1CN(C)Cc1ccncc1 | 0 | 4 | 3
Cc1[nH]c2ccccc2c1C(c1c(C)[nH]c2ccccc12)C(C)C | 58 | 33 | 115*
CC(NS(=O)(=O)c1ccc(C(C)(C)C)cc1)c1ccccc1 (configuration not stated) | -17 | 4 | -27
C[C@H]1CN([C@@H](C)CO)C(=O)c2cccc(NS(=O)(=O)c3ccc(Cl)cc3)c2O[C@@H]1CN(C)Cc1ccc(C(=O)Nc2ccccc2N)cc1 | 28 | · | 126*
C=C(C(=O)O)[C@@H]1CC[C@@]2(C)CC(=O)C=C(C)C2C1 (some centres not stated) | -2 | 14 | 14
COc1ccc(NC(=O)N(C)C[C@H]2Oc3ccc(NC(=O)Cn4cnnn4)cc3CC(=O)N([C@@H](C)CO)C[C@@H]2C)cc1 | -15 | 0 | -14
COc1ccc(CN(C)C[C@H]2Oc3c(NC(=O)Nc4ccc(OC)cc4)cccc3C(=O)N([C@@H](C)CO)C[C@H]2C)cc1 | -15 | 2 | 14
Cc1cc2nn(-c3ccc(Cl)cc3)nc2cc1NC(=O)COc1ccc([N+](=O)[O-])cc1 | 18 | · | 13
C[C@@H]1CN([C@H](C)CO)C(=O)Cc2cc(NC(=O)Nc3ccc(F)cc3)ccc2O[C@H]1CN(C)Cc1ccc(C(=O)O)cc1 | 3 | -16 | 14
CNc1nc(SCC(N)=O)nc(N2CCOCC2)n1 | 3 | · | -1
C[C@@H]1CCCCO[C@@H](CN(C)C)[C@@H](C)CN([C@H](C)CO)C(=O)c2cc(NC(=O)Nc3ccc(F)cc3)ccc2O1 | -3 | -35 | 9
C[C@@H]1CN([C@H](C)CO)C(=O)Cc2cc(NS(C)(=O)=O)ccc2O[C@@H]1CN(C)Cc1ccc(C(F)(F)F)cc1 | -14 | 36 | 31
CC(C)NC(=O)Nc1ccc2c(c1)C(=O)N([C@@H](C)CO)C[C@H](C)[C@@H](CN(C)Cc1ccc(C(=O)O)cc1)O2 | -3 | · | 9

High-throughput results as filed in PubChem BioAssay.
